# Compound activity from PubChem BioAssay.
# IL1B secr inh = blocks inflammasome-driven IL-1 beta release; THP-1 LPS/ATP IL-1B secretion, AlphaLISA, 16 h; active compounds read low; activity change, % at 57.5 µM; actives 4.7% (n = 360,000); AID 743279; in the data active = activity change below about -50%; inconclusive = mostly about -30% to -49%
#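 Secreted IL-1B measured by AlphaLISA bead assay after 16 h compound exposure of THP-1 cells; compounds (final up to 57.5 uM) added 1 h before LPS (250 ng/mL) and ATP (1.25 mM) stimulation; lower signal means less secretion.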
# HT1080 IDH1KD tx = HT-1080 IDH1 knockdown cell toxicity (counter line). HT-1080 IDH1 knockdown viability, ATP luminescence, 48 h. Potency, µM (series often up to 46.1 µM), inactives show at the highest dose activity, negative = toxicity, actives largely listed as cytotoxic. actives 2% (n = 360,000). AID 686971;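 note: potency is the fitted concentration of half-maximal effect; 0% = DMSO wells and -100% = cell-free medium wells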
#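 Assay cells: HT-1080 with IDH1 knockdown, 750 per well, RPMI/5% FBS. Exposure: 48 h at 37 °C following 2 h pre-incubation. Read: CellTiter-Glo luminescence; fitted concentration-response, curve class assigned.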
# TDP1 cell CPT = DT40-hTDP1 cell growth loss with CPT; actives 12% (n = 420,000); AID 686979; chicken DT40 Tdp1-/-;hTDP1 cells + 20 nM CPT, ATP luminescence, 48 h; Potency, µM (top dose mostly 46.2 µM), for inactives: at the top dose activity change, negative = growth inhibition, most hits filed as inhibitors; note: potency is the fitted concentration of half-maximal effect; nearly all actives have a fitted effect of over 55% in size
#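 Chicken DT40 Tdp1-/- cells stably complemented with human TDP1 were seeded at 400 cells/well in medium containing 20 nM camptothecin, exposed to pin-transferred compounds, and grown at 37 °C for at least 48 hr. Viability was read as ATP luminescence.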
# HT1080NT lethal = kills 2HG-producing HT-1080-NT fibrosarcoma cells | actives 1.6% (n = 360,000) | HT-1080-NT fibrosarcoma viability, CellTiter-Glo ATP luminescence, 48 h | AID 686970 | Potency, µM (titrated, usually from 46.1 µM), for the others: top-dose activity, negative = less viability, actives largely listed as cytotoxic;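 note: NT is the 2HG producing partner of a matched IDH1 knockdown line; potency is the fitted concentration of half-maximal effect; 0% = DMSO-treated cells and -100% = media-only wells without cells; nearly all actives have a fitted effect of over 55% in size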
#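 750 cells/well, RPMI + 5% FBS; 2 h settle, compound pin-transfer, 48 h at 37 degrees C. CellTiter-Glo 10 min RT, luminescence. Normalized to DMSO and media-only wells.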
# uPA surface inh = inhibitors of cell surface uPA generation. cell surface uPA generation assay, qHTS. Potency, µM (highest dose often 38.3 µM), inactives show at the highest dose activity change, negative = inhibition, usual class: inhibitors. actives 0.31% (n = 330,000). AID 540303; active = well fitted inhibition curve with a large enough effect; inconclusive = small, poorly fitted or top-dose-only effect; inactive = no such curve, though single readings can be large or run the other way; tested in mouse RAW 264.7 cells; note: potency is the fitted concentration of half-maximal effect; nearly all actives have a fitted effect of over 55% in size
# DT40 TDP1 no CPT = qHTS for Inhibitors of human tyrosyl-DNA phosphodiesterase 1 (TDP1): qHTS in cells in absence of CPT; DT40 Tdp1-/- hTDP1 cells, no CPT, ATP luminescence, 48 h; Potency, µM (doses to about 46.2 µM), without a hit: top-dose activity change, negative = growth inhibition, most hits filed as inhibitors; actives 15% (n = 420,000); note: potency is the fitted concentration of half-maximal effect; nearly all actives have a fitted effect of over 55% in size
#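 Growth kinetics read by CellTiter-Glo luminescence after ≥48 hr at 37 °C. Cells: DT40 Tdp1-/- stably carrying human TDP1, 400 per well, compound exposure in the absence of CPT (DMSO vehicle).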
# * hit, by the source's call; ? = inconclusive; . = no result shown; [ ] = remark or other dose. Hits are enriched below; roughly 19% of the tested compounds scored in any of these assays. Unless noted, calls come from the whole dose curve; as a rule, active = well fitted curve in the direction sought with a large enough effect; inconclusive = small, poorly fitted or top-dose-only effect, or another doubt; inactive = no such curve, though single readings can be large; an effect the other way counts as inactive or inconclusive. Unless noted, % is set by controls: 0 for no effect and ±100 for the full control effect.
SMILES,IL1B secr inh,HT1080 IDH1KD tx,TDP1 cell CPT,HT1080NT lethal,uPA surface inh,DT40 TDP1 no CPT
C=CCc1ccccc1OCCNCc1ccccc1,-91*,?,?,-1%,-2%,16µM*
CCC(C)C(NC(=O)C1CCC(C)CC1)C(=O)NC(C(=O)OC)C(C)C (centres undefined),12,-2%[9.24 µM],-15%,-2%,-3%,?
CCCCN(CCCC)S(=O)(=O)c1ccc2oc(C(=O)NCc3ccc(C)cc3)c(C)c2c1,.,.,8.2µM*,.,.,13µM*
CC1(C(=O)Nc2ccc3c(c2)OCCO3)CSCC(=O)N1CC(F)(F)F (centres undefined),24,4%,3%,16%,.,3%
O=S1(=O)CCN(CCCCc2ccccc2)CC1,3,3%,-9%,4%,.,-27%
CC(=O)Nc1cc(-c2ccc(C(=O)N3CCOCC3)cc2)cn2c(-c3ccc(S(C)(=O)=O)cc3)cnc12,-28,5%,16µM*,-8%,.,13µM*
O=C(NCCCN1CCOCC1)c1cccc(S(=O)(=O)N2CCOCC2)c1,6,-2%,-23%,18%,-2%,-7%
Cc1c(C)n2c(SCC(=O)N3CC(C)OC(C)C3)nnc2[nH]c1=O (centres undefined),17,4%,28%,3%,1%,14%
Cc1cc[n+](CCC2CCCCC2)cc1,.,.,10µM*,.,.,11µM*
O=C(N1CCOCC1)N1CCN(CC(O)COc2ccc3ccccc3c2)CC1 (centres undefined),-8,-2%,1%,-8%,-3%,-29%
CCCOc1cccc(C2c3c(oc4ccc(F)cc4c3=O)C(=O)N2CCc2ccc(OC)cc2)c1 (centres undefined),.,.,-26%,.,.,?
C=CCn1c(N)c(C(=O)Nc2ccccc2)c2nc3ccccc3nc21,-62*,-13%,-10%,2%,5%,?
O=C(CSc1nnc(CNC(=O)c2c(F)cccc2F)o1)NCC1CCCO1 (centres undefined),4,16%,-2%,18%,5%,-7%
CNC(=O)CSc1cn(CC(=O)N2CCCCCC2)c2ccccc12,.,.,-16%,.,.,-15%
COC(=O)c1ccc(NC(=O)CCn2cnnn2)cc1,.,.,5%,.,.,7%
COCCCNC(=O)CC1C(=O)N(Cc2ccccc2)C(C)c2nc3ccccc3n21 (centres undefined),17,9%,1%,3%,-4%,-11%
CC(C)(C)n1nnnc1C(c1ccncc1)N(Cc1ccccc1)Cc1ccco1 (centres undefined),?,0%,?,-3%,-3%,23µM*
CC(C)C[C@H](NC(=O)c1nc[nH]c1C(=O)N[C@@H](CC(C)C)C(=O)OCc1ccccc1)C(=O)OCc1ccccc1,-6,?,23µM*,?,?,26µM*
COc1ccc(CNC(=O)c2ccc3c(c2)nc2n3CCCCC2)c(OC)c1,.,.,5%,.,.,-19%
CCN(c1ccccc1)S(=O)(=O)c1ccc(F)c(C(=O)Nc2ccc(C)cc2)c1,.,.,9.2µM*,.,.,12µM*
O=C(N/N=C/c1cccc(O)c1)c1cc(-c2ccccc2)nc2ccccc12,-19,?,2.3µM*,-26%,?,?
COc1ccc(NC(=O)COc2ccccc2C)cc1S(=O)(=O)N1CCCCC1,-22,-16%,?,-3%,-7%,8.2µM*
CN(C)CCNc1ccc(CO)c2sc3ccc(O)cc3c(=O)c12,-100*,16µM*,0.026µM*,?,-9%,0.15µM*
CCNC(=O)C1(C)CCN(C(=O)c2ccccc2C(F)(F)F)C1 (centres undefined),37,1%,-17%,26%,.,-2%
NC(=O)CSc1nnc(-c2cc(-c3ccc(Cl)cc3)nc3ccccc23)o1,-13,0%,-2%,7%,3%,14%
SMILES,IL1B secr inh,HT1080 IDH1KD tx,TDP1 cell CPT,HT1080NT lethal,uPA surface inh,DT40 TDP1 no CPT
CC(=O)Cn1cnc2c(cnn2-c2ccc(C)c(C)c2)c1=O,39,6%,?,1%,-4%,?
CC(=O)c1ccccc1S(=O)(=O)N1CCN(c2nc(-c3cccs3)nc3ccccc23)CC1,.,0%,8.9µM*,1%,.,7.1µM*
O=[N+]([O-])c1ccccc1S(=O)(=O)NCc1ccccn1,.,.,-12%,.,.,12%
CCOc1ccccc1C(=O)NCc1ccc2c(c1)CCN2C(C)=O,.,.,0.92µM*,.,.,1.6µM*
CC(NCC(=O)NC(=O)NCCC1=CCCCC1)c1ccc(S(N)(=O)=O)cc1 (centres undefined),20,1%,-18%,-4%,8%,-9%
C[C@@H](NC(=O)c1[nH]cnc1C(=O)Nc1ccon1)c1ccccc1,75,?,16µM*,-8%,-7%,?
COc1ccc([N+](=O)[O-])cc1/C=N/NC(=O)/C(=C\c1cccs1)NC(=O)c1ccccc1,-18,1%,?,-8%,0%,21µM*
CCCCN(C(=O)c1cc(S(=O)(=O)N2CCOCC2)ccc1N1CCOCC1)c1ccccc1,-14,0%,-5%,-5%,.,-22%
C=CCC1(CC=C)CCCN1C(=O)Cn1nnnc1CN(C)C(C)C,33,1%,-1%,2%,-3%,20%
Cc1ccccc1S(=O)(=O)N1CCN(c2nc(-c3cccs3)nc3ccccc23)CC1,.,23%,?,17%,.,?
COc1ccc(C(=O)CCS(=O)(=O)c2ccc(C)cc2)cc1,?,?,2.6µM*,8%,-4%,2.3µM*
CC1(C)c2ccccc2N2CC(=O)N[C@@]21/C=C/C=C/c1ccccc1,-28,?,?,10µM*,0%,?
O=C(CCCN1C(=O)/C(=C/c2ccccc2Cl)SC1=S)NNC(=O)c1ccc(Cl)cc1,-20,7%,?,17%,-1%,?
Cc1cc(C)c2cc(C(=O)Nc3ccccc3)[nH]c2c1,-23,-14%,-26%,-26%,-7%,-29%
O=Cc1ccccc1OCCCOc1cccc2cccnc12,-11,?,4.6µM*,?,?,2.1µM*
Cc1onc(-c2ccccc2)c1C(=O)OCC(=O)N1CCCCC1,-5,-1%,-24%,10%,.,?
